# Measured values: the supplement of paper PMC6555819
# System: PPARg:RXRa 90nM:30nM, anti-RXR (NR concentration 90 nM, RXRa partner concentration 30 nM)
# Assay: PBM binding z-score (relative to random genomic background probes); higher = stronger binding; sequences stand for … in GC…GCGATTGACAGCGTAGAATGAAGG
# Outline: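 Ligand-free nuclear receptor dimers were bound for 1 h to custom Agilent 4×180K protein-binding microarrays. Detection used antibodies against each partner (one per run). Binding z-scores rest on regression-normalized fluorescence, with random background probes as the reference.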
row,Sequence,PBM binding z-score
1,GCTGACGGGTCAAAGGTTATAGCATGAATAGAAT,8.55
2,ATCGAAAGGTTGACGAGGTGAGTATACACCGTTT,0.771
3,CCTAATGGGCCATTCAGAGGTCATTGATCATATG,1.54
4,CAAACTAGCTCAAGGTCAAAGTCGGTTTGTGCCA,2.05
5,TAGCCTAGATCAGATCGGGCCAGTATACGCTATA,-0.448
6,CCTAGCAGGTCAGGGTCACTCAAGCATTTCGCTT,3.27
7,TAGCCTAGGTCATGCGAGCCAGTATAGTGTCGGC,1.24
8,CCTACTGGGCCCAAAAGGTCATTGATGCCGATAA,2.69
9,TCTAGTTGGTCAAAGGTCACACATTCGAAATGCG,10.5
10,AGAATGAGGTTAAGAACAGGGAAACAGAATACAT,1.34
11,GATACAGGGTCAAGGCAAGAGTACGCGTATTGAT,4.16
12,CCTTACGGGTCAAGCTTATAGCACGGGTGGTACG,3.43
13,CTACCAAGGTGAACAAGGTCCTTGATTACTATTC,0.296
14,TCTCGGAGGACACGAAAGGTCAGAGCTCGACATC,2.41
15,TCTATTAGTTGATTACGGCAACCGAAACAGCGGA,3.1
16,ATCGAAAGGTCGGAGGTGAGTATACCCACCCGAA,2.13
17,TGAATGAGGTTAAAGTTCAGGGAACGTGGCGTCG,9.05
18,CCTTACGGGTCACTCCAGTTTATAGCATCGGAGT,2.27
19,ACTAGTAGTTGACTTAGGGCAACCGATACGACGC,-0.0744
20,ACAGACAGGGGAGTGAAGGTAACTCAGCTGGACG,0.442
21,TAGCCTATGTCATGCGGGCCAGTATAGTGTCGGC,-0.433
22,CCTACTGGGCCAAAGGTCATTGTTTCCAATGCTC,11.3
